A selection: hits, their analogues and other compounds. The true share with any hit is near 2.2%.
M1 antag: human M1 muscarinic receptor antagonists, primary screen, CHO-K1 cells, Fluo-8 calcium fluorescence, 1536-well. CHO-K1 hM1, ACh EC80 antagonist. Muscarinic acetylcholine receptor M1 (Homo sapiens), P11229. AID 588852, 2011. actives 1.3% (n = 360,000). inhibition, % at 3 µM;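 active = percent inhibition above its own plate's cutoff, namely the mean of that plate's compound wells plus 3 SD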;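 note: peak over basal fluorescence ratio during 140 s after agonist addition; 0% = ACh EC80 plus DMSO and 100% = DMSO alone without agonist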
Target sequence (P11229 whole entry, looked up): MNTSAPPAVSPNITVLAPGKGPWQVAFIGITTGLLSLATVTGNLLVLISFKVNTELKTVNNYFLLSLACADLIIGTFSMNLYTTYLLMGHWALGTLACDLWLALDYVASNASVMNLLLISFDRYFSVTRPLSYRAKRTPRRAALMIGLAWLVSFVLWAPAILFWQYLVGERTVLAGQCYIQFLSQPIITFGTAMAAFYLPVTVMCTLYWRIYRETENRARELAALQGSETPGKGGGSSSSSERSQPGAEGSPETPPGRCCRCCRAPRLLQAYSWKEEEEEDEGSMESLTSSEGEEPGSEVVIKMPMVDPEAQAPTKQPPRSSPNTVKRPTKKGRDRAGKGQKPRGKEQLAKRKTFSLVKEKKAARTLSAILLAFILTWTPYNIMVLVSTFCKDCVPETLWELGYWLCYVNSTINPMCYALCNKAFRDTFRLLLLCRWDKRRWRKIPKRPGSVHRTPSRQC
M1 ag: human M1 muscarinic receptor agonists, primary screen, Fluo-8 calcium fluorescence, CHO-K1 cells, HTS. CHO-K1 hM1, agonist mode; 0% DMSO, 100% acetylcholine EC100. actives 0.33% (n = 360,000). activation, % at 3 µM. Muscarinic acetylcholine receptor M1 (Homo sapiens), P11229;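 active = activation above the run's mean compound activation plus 3 SD, cut at about 16% in these data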;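 note: peak over basal fluorescence ratio within a 140 s kinetic read after compound addition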
CHRM4 agonist: human M4 muscarinic receptor agonists, primary screen, CHO-K1 cells, Fluo-8 calcium fluorescence. Muscarinic acetylcholine receptor M4 (Homo sapiens), P08173. CHO-K1 hM4/Gqi5; vehicle 0%, full acetylcholine response 100%. activation, % at 3 µM. actives 0.14% (n = 360,000);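 active = activation above the run mean over all test wells plus 3 SD, cut at about 32% in these data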;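 note: peak over basal fluorescence ratio per well then scaled between controls; 0% = DMSO wells and 100% = acetylcholine at EC100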
M1 PAM: human M1 muscarinic receptor positive allosteric modulators, primary screen, CHO-K1 cells, Fluo-8 calcium fluorescence, 1536-well | CHO-K1 hM1, ACh EC20; 0% = ACh EC20, 100% = maximal ACh | actives 0.088% (n = 360,000) | activation, % at 3 µM; in the data active = activation above about 19%, passing the limit was not always enough
CHRM4 PAM: human M4 muscarinic receptor positive allosteric modulators, primary screen, CHO-K1 cells, Fluo-8 calcium fluorescence. activation, % at 3 µM. AID 624126, 2012. actives 0.4% (n = 360,000). Muscarinic acetylcholine receptor M4 (Homo sapiens), P08173. CHO-K1 hM4/Gqi5, ACh EC20; 0% = ACh EC20, 100% = maximal ACh;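 active = activation above its plate's cutoff, the mean activation of sample wells plus 3 SD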
M4 antag: human M4 muscarinic receptor antagonists, primary screen, CHO cells, Fluo-8 calcium fluorescence | CHO-hM4 cells, ACh EC80 | inhibition, % at 3 µM | actives 0.73% (n = 360,000) | AID 624125, 2012;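 active = inhibition above its plate's cutoff, the mean inhibition of sample wells plus 3 SD, cut at about 27% in these data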;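 note: 0% = acetylcholine EC80 with DMSO and 100% = DMSO without agonist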
Starred values were filed as active, the others as inactive.

SMILES | M1 antag | M1 ag | CHRM4 agonist | M1 PAM | CHRM4 PAM | M4 antag
COc1ccc([C@@H]2C[C@H]3CN(c4ccccc4)C(=O)[C@]34CCCN24)c(OC)c1OC | 3 | -6 | 0 | -5 | -8 | -11
CC1CCN(Cc2ccc(NC(=O)CC3Oc4ccccc4NC3=O)cc2)CC1 (stereo not given) | 99* | -12 | 2 | -32 | -14 | 97*
O=C1c2cccc3c(O)ccc(c23)C(=O)N1Cc1ccccc1 | 70* | 262* | 178* | -28 | -28 | 47*
c1ccc(-c2nc(N3CCOCC3)cc(N3CCOCC3)n2)cc1 | -2 | -2 | 0 | 3 | -5 | 7
CC1CCCN(C(C(=O)NC2CCCCC2)c2cc3c(cc2[N+](=O)[O-])OCO3)C1 (stereo not given) | -11 | -4 | 0 | 12 | 25* | -10
Cc1ccc(C(C)C)c(OCCCn2ccnc2C)c1 | 100* | -9 | 3 | -30 | -17 | 73*
CCOC(=O)c1c(NC(=O)CN2CCOCC2)sc(C(=O)NC)c1C | -7 | -1 | 1 | 3 | 0 | 2
O=C(Nc1nc2ccc(S(=O)(=O)N3CCCCC3)cc2s1)C1CCCO1 (stereo not given) | 2 | -3 | 3 | 7 | 34* | 12
COc1ccc(NC(=O)CSc2nnc(-c3ccncc3)n2C)cc1 | -2 | -6 | 2 | 0 | 6 | 1
Cc1nc(-c2ccncc2)nc(NCCNc2ncccc2C(F)(F)F)c1Cl | 2 | -7 | 1 | -1 | -15 | 3
N#C/C(=C\c1ccc(N2CCOCC2)o1)C(=O)NCCc1ccccc1 | 9 | 21* | 34* | -17 | -13 | 3
CCN(CC(=O)Nc1ccc2c(c1)OCCO2)C(=O)c1cc(S(=O)(=O)N2CCOCC2)ccc1F | 8 | -2 | 3 | -3 | -2 | 2
O=C1N=c2ccccc2=C1c1sc(NS(=O)(=O)c2ccccc2)nc1O | -6 | -3 | -1 | 7 | 28* | 0
COc1ccc(CN(C)C(=O)c2ccc(OCC(=O)Nc3cccc(C(F)(F)F)c3)c(OC)c2)cc1 | 33 | 2 | 16 | -18 | -12 | 31*
CN1C(=O)c2c(C(=O)Nc3ccc(Oc4ccncc4)cc3)[nH]c(-c3ccccc3)c2C1=O | 12 | 0 | 1 | -3 | 2 | -7
CCc1nc2c(OCc3ccc(F)c(F)c3)cccn2c1N(C)C(=O)C1CC1 | 25* | -9 | -3 | -10 | 0 | 0
COC(=O)C1(CCSC)NC(c2ccc(O)c(OC)c2)C2C(=O)N(c3ccc(C)cc3)C(=O)C21 (stereo not given) | -5 | 25* | 5 | 4 | -9 | -9
N#C/C(=C\c1ccccn1)c1ccccn1 | -20 | 0 | 1 | 16 | -9 | -9
O=C(O)c1ccccc1CSc1nc2ccccc2[nH]1 | -1 | -4 | 1 | 5 | -3 | 3
COc1ccc(NC(=O)CN(C)C(=O)c2cc(-c3ccc(OC)cc3)nc3ccccc23)cc1 | 29* | -2 | 23 | -10 | -6 | 14
CC(=O)N1CCc2cc(Br)cc(S(=O)(=O)NCc3ccc(Cl)cc3)c21 | 0 | 2 | 3 | 3 | -1 | 2
NC(=O)C1CCN(CC(=O)NC(=O)NC2CCCC2)CC1 | -6 | -6 | 2 | 7 | 20* | -6
Cc1ccc(N2CCN(CCc3nc4cc(NC(=O)c5ccco5)ccc4n3C)CC2)cc1 | 25* | -6 | 1 | -22 | -1 | -10
Cc1nnc(NC(=O)c2c(F)c(F)c(F)c(F)c2F)s1 | -12 | -2 | 1 | 7 | -2 | 5
Cc1[nH]n(-c2ccccc2)c(=O)c1N=Nc1c(O)cc(S(=O)(=O)N(C)C)c2ccccc12 | 4 | -2 | 2 | -1 | 14 | -12
SMILES | M1 antag | M1 ag | CHRM4 agonist | M1 PAM | CHRM4 PAM | M4 antag
C=CCn1c(SCC(=O)c2cccs2)nc2sc(CC)cc2c1=O | 17 | -2 | 7 | -12 | -7 | 15
COc1ccc(CCNC(=O)c2ccccc2OCc2c(C)noc2C)cc1 | -6 | -2 | 3 | 11 | 12 | 2
CCOC(=O)C1CCCN(C(=S)Nc2cc(C)cc(C)c2)C1 (stereo not given) | 68* | 63* | 1 | -14 | 8 | -7
COc1ccc(C2/C=C\CN(C(=O)Nc3ccc(C(F)(F)F)cc3)CC(=O)N2Cc2ccc(F)cc2)cc1 (stereo not given) | 38* | -3 | 14 | -21 | -7 | 17
COC(=O)C(Cc1ccc(O)cc1)NC(=O)C12CC3CC(CC(C3)C1)C2 (stereo not given) | 1 | -2 | 1 | 3 | -6 | 10
CCCN1C=CC(=CC=C(C#N)C#N)C=C1 | 11 | 10 | 25 | -1 | -11 | 17
O=C(Nc1ccc(N2CCOCC2)cc1)C1(c2ccc(Cl)cc2)CCC1 | -19 | 17* | 7 | 10 | 1 | 7
CC1(C)c2[nH]c3ccccc3c2C[C@@H]2C(=O)N(Cc3ccccc3Cl)C(=O)N21 | 12 | -7 | 5 | -9 | 1 | 12
Cc1cccc(Nc2c(-c3ccc(N4CCOCC4)cc3)nc3ncccn23)c1 | 1 | 0 | 4 | 1 | 1 | -17
COc1cc(S(=O)(=O)NCC2CCCO2)c(OC)cc1Cl (stereo not given) | -63 | 5 | 1 | 26* | 13 | 3
Cc1ccc(NS(=O)(=O)c2cc(Br)cnc2N)cc1C | 100* | -6 | 3 | -24 | -15 | 97*
Cc1nnc(NC(=O)CSc2ccc(-c3ccc(Cl)cc3)nn2)s1 | -7 | -5 | 1 | 11 | 5 | -13
